These results are taken from PubChem BioAssay (NCATS).

Inconclusive results are not listed. Activity calls are given as the source filed them. Unless noted, the call rests on the fitted dose curve; in most records, active means well fitted curve in the direction sought with a large enough effect; inconclusive means small, poorly fitted or top-dose-only effect, or another doubt; inactive means no such curve, though single readings can be large; an effect the other way counts as inactive or inconclusive.

Assay [1] has as its target Alpha-galactosidase (Coffea arabica) (UniProt Q42656). The experiment in a line: Counterscreen for Glucocerebrosidase Inhibitors: qHTS Assay for Coffee Bean alpha-Galactosidase at pH 4.5 (AID 957).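 Further: plate controls were enzyme alone for no effect and no enzyme for full effect.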 In a few lines: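 Fluorogenic qHTS at pH 4.5 (citrate buffer with Tween-20): 2 nM enzyme, 80 uM 4-MU-alpha-galactoside substrate, compound titrated 0.7 nM to 77 uM, 20 min room temperature. Glycine/NaOH stop; 4-MU read Ex 365/Em 440; Hill-equation AC50 against no-enzyme and enzyme controls.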
For orientation: Counterscreens check selectivity or assay interference.

Assay [2] shares this target. The assay is described as follows: Counterscreen for Glucocerebrosidase Inhibitors: qHTS Assay for Coffee Bean alpha-Galactosidase at pH 5.9 (AID 998).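 Further: plate controls were uninhibited enzyme for no effect and no-enzyme basal signal for full effect.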 A digest of the protocol:
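Enzyme 2 nM + cpd (0.7 nM–77 uM titration) + 4-MU-alpha-Gal 80 uM, pH 5.9 citrate/Tween-20, RT 20 min, NaOH/glycine stop pH 10, fluor 365/440. Normalized to no-enzyme and full-activity controls; Hill-fit AC50.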

Assay [3] in a line: Validation screen for inhibitors of Lassa infection (AID 463096; calls by dose curve; further: on the % scale 0 is the no-effect control and ±100 the full control effect).
The nature of assay [4]: qHTS for Inhibitors of the Functional Ribonucleoprotein Complex (vRNP) of Lassa (LASV) Arenavirus: LASV Primary Screen - GLuc reporter signal (AID 1347082; calls by dose curve; tested in HEK293 reporter line; further: on the % scale 0 is the no-effect control and ±100 the full control effect; nearly all actives have a fitted effect of over 60% in size).
Assay [5] is described as follows: qHTS for Inhibitors of the Functional Ribonucleoprotein Complex (vRNP) of Lassa (LASV) Arenavirus: Viability assay - alamar blue signal for LASV Primary Screen (AID 1347083; calls by dose curve; tested in HEK293 reporter line; further: on the % scale 0 is the no-effect control and ±100 the full control effect; nearly all actives have a fitted effect of over 80% in size).
Assay [6] in a line: qHTS for Inhibitors of the Functional Ribonucleoprotein Complex (vRNP) of Lymphocytic Choriomeningitis Arenaviruses (LCMV): Viability assay - alamar blue signal for LCMV Primary Screen (AID 1347085; calls by dose curve; tested in HEK293 reporter line; further: on the % scale 0 is the no-effect control and ±100 the full control effect; nearly all actives have a fitted effect of over 80% in size). Background: In qHTS, concentration-response curves come from the screen itself.
For assay [7], the target named is Nucleoprotein (Lymphocytic choriomeningitis virus (strain Armstrong)) (UniProt P09992). The assay is described as follows: qHTS for Inhibitors of the Functional Ribonucleoprotein Complex (vRNP) of Lymphocytic Choriomeningitis Arenaviruses (LCMV): LCMV Primary Screen - GLuc reporter signal (AID 1347086; calls by dose curve; further: on the % scale 0 is the no-effect control and ±100 the full control effect; nearly all actives have a fitted effect of over 70% in size).
Chain of Nucleoprotein (Lymphocytic choriomeningitis virus (strain Armstrong)) (P09992 whole entry, looked up): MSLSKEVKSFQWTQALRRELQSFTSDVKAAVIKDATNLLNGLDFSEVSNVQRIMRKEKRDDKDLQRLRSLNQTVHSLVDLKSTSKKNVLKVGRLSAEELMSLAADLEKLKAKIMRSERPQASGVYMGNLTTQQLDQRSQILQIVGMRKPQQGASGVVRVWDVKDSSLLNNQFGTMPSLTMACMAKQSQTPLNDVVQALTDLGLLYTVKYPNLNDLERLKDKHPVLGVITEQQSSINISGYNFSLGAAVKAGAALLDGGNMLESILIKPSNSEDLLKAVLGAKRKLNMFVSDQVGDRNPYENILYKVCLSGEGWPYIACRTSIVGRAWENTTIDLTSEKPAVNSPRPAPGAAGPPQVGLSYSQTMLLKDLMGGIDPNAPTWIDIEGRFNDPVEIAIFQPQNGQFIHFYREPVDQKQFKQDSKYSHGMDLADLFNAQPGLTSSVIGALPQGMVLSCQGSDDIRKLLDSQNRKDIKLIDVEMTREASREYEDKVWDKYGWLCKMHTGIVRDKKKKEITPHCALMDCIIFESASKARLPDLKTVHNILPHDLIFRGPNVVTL
The nature of assay [8]: Inducers of the Endoplasmic Reticulum Stress Response (ERSR) in human glioma: Validation (AID 504836). Further: 0% is about no effect. A digest of the protocol:
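Stably transfected U87-MG glioma cells carrying a GRP78-based luciferase sensor; 16 h compound incubation. Luminescence end-point read 10 min after Bright-Glo addition at room temperature.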

Assay [9] concerns the target Flap endonuclease 1 (Homo sapiens) (UniProt P39748). The experiment in a line: qHTS Validation Assay for the Inhibitors of Human Flap endonuclease 1 (FEN1) (AID 488816). Further: on the % scale 0 is the no-effect control and ±100 the full control effect. A digest of the protocol: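 Enzyme reagent 10 nM; cpds pinned; 15 min RT preinc.; substrate 50 nM final; reads t=0 and 15 min; no-enzyme buffer wells as neg. control; normalized data, 4-parameter Hill fit.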

Assay [10] deals with Chromobox protein homolog 1 (Homo sapiens) (UniProt P83916). The assay is described as follows: qHTS Validation Assay for Inhibitors of HP1-beta Chromodomain Interactions with Methylated Histone Tails (AID 488953).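 Further: loss of AlphaScreen luminescence from HP1-beta binding biotinylated H3K9me3 peptide; on the % scale 0 is the no-effect control and ±100 the full control effect; nearly all actives have a fitted effect of over 50% in size.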 In a few lines: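 AlphaScreen proximity signal from streptavidin donor and nickel chelate acceptor beads (final 10 ug/mL) after 30 min dark incubation. Compounds had 30 min at room temperature with preformed complex of 50 nM HP1-beta and 50 nM b-H3(1-18)K9me3 in PBS pH 7.4 with 0.01% Tween-20.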
Chain of Chromobox protein homolog 1 (Homo sapiens) (P83916 whole entry, looked up): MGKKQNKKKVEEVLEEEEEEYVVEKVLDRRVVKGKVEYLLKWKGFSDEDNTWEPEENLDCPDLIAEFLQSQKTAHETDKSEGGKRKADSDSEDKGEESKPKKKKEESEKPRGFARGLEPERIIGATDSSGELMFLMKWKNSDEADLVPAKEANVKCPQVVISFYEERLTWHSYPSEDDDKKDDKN

Assay [11] in a line: qHTS profiling of the MIPE4 collection as inhibitors of Plasmodium falciparum (DD2) proliferation (AID 743345; call rule not given here). Particulars: P. falciparum Dd2 in erythrocytes, SYBR Green DNA, 72 h; at 28.5 µM (top of the series) unless noted. A digest of the protocol:
(§1)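 Parasite DNA was quantified by SYBR Green I fluorescence (ex 485, em 535 nm) after overnight lysis in saponin/Triton buffer at room temperature. Cultures at 0.3% parasitemia and 2.5% hematocrit were first exposed to compound for 72 h at 37 C; signals were normalised to artemisinin (0.29 uM) and vehicle wells.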

A short description of assay [12]: qHTS profiling of the MIPE4 collection as inhibitors of Plasmodium falciparum (DD2) proliferation (Rep 2) (AID 743346; call rule not given here). To be noted: P. falciparum Dd2 in erythrocytes, SYBR Green DNA, 72 h; at 28.5 µM (top of the series) unless noted. A digest of the protocol:
as §1

Chain of Alpha-galactosidase (Coffea arabica) (Q42656 whole entry, looked up): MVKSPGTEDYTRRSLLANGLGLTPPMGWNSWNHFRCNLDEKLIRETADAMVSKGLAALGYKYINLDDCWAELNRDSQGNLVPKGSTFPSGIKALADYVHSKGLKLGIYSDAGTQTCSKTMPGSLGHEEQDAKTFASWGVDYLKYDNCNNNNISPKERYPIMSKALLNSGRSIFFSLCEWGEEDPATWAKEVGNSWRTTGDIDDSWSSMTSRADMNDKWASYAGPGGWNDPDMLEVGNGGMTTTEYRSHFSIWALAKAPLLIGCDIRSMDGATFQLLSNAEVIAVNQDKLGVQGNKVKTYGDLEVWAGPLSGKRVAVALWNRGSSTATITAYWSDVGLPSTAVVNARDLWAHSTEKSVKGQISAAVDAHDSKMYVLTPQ
Chain of Flap endonuclease 1 (Homo sapiens) (P39748 whole entry, looked up): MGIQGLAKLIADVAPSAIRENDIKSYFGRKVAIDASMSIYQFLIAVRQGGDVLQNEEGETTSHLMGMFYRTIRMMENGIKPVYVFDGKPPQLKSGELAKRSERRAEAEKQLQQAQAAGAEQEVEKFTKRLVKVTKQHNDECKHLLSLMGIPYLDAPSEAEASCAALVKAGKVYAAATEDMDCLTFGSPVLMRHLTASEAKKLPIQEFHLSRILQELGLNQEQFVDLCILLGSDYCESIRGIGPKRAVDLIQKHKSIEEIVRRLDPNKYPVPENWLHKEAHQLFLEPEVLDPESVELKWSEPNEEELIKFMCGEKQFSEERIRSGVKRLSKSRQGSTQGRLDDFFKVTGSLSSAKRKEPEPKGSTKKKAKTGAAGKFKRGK

As to `CCCCCCCCCCC/C=C\C(C)(C)/C=C\CCCC(=O)O`, the call in assay [1] and in [2] was inactive. Besides, the Potency entry in assay [3], in assay [4], in assay [5], in [6] and in assay [7] was “inactive” in each case.
Consider `CC[C@H](NC(=O)c1c(C)c(-c2ccccc2)nc2ccccc12)c1ccccc1`, for which the outcome in assay [1] and in assay [2] was inactive. For the same molecule, the Potency result in assay [3], in [4], in assay [5], in [6] and in assay [7] was “inactive” in each case.
For the molecule `CCc1ccc2c(-c3cccc(Cl)c3)nc(=O)n(CC)c2n1`, the outcome in assay [8] was inactive. In addition, the Potency entry in assay [4], in assay [5], in assay [6] and in assay [7] was “inactive” in each case.
As for `OC[C@H]1O[C@@H](n2cnc3c(Nc4ccccc4)ncnc32)[C@H](O)[C@@H]1O`, the result in assay [8] was inactive. Moreover, the Potency entry in assay [4], in [5], in [6] and in assay [7] was “inactive” throughout.
Turning to `Cc1cccc(C(=O)NCN2CCN(c3ccccc3C#N)CC2)c1`, the molecule was classed as inactive in [1], in assay [2] and in assay [8]. The Potency result in [3], in [4], in [5], in assay [6] and in assay [7] was “inactive” each time.
For `N=C(N)SCCN`, the call in assay [1], in assay [2] and in assay [8] was inactive. In addition, the Potency result in [3], in [4], in assay [5], in assay [6] and in assay [7] was “inactive” throughout.
Take `CN(C)CCCO[C@@H]1[C@H]2OC(C)(C)O[C@H]2O[C@@H]1[C@H](O)CO`: the molecule was classed as inactive in assay [8]. The Potency entry in assay [4], in [5], in assay [6] and in assay [7] was “inactive” throughout.
As for `COCc1nc2c([nH]1)c(=O)n(C)c(=O)n2CC(C)C`, the result in assay [1], in assay [2] and in assay [8] was inactive. Moreover, the Potency result in [3], in assay [4], in assay [5], in assay [6] and in [7] was “inactive” throughout.
`C[C@H]1O[C@@H](n2cc(F)c(=O)[nH]c2=O)[C@H](O)[C@H]1O`: in assay [8], the molecule was called inactive. The Potency entry in assay [4], in assay [5], in assay [6] and in [7] was “inactive” in each case.
For `O=[N+]([O-])c1cccc2cn[nH]c12`, the molecule was classed as inactive in [1], in assay [2] and in assay [8]. Also, the Potency entry in [3], in [4], in assay [5], in assay [6] and in [7] was “inactive” each time.
On to `O=C(O)c1cc(=O)cc(C(=O)O)[nH]1`, for which the molecule was classed as inactive in [1] and in [2]. Further, the Potency result in [3], in assay [4], in [5], in [6] and in [7] was “inactive” each time.
Take `Cc1ccc([N+](=O)[O-])cc1S(=O)(=O)N(C)C`: the result in [1] and in assay [2] was inactive. For the same molecule, the Potency entry in assay [3], in assay [4], in assay [5], in [6] and in assay [7] was “inactive” in each case.
Take `OCC1O[C@H]([S-])[C@H](O)[C@@H](O)[C@@H]1O.[Au+]` (some centres undefined): the outcome in assay [8] was inactive. The Potency entry in assay [4], in assay [5], in assay [6] and in [7] was “inactive” throughout.
`CN[C@H](CC(C)C)C(=O)N[C@H]1C(=O)N[C@@H](CC(N)=O)C(=O)N[C@@H]2C(=O)N[C@H]3C(=O)N[C@H](C(=O)N[C@H](C(=O)O)c4cc(O)cc(O)c4-c4cc3ccc4O)[C@H](O)c3ccc(c(Cl)c3)Oc3cc2cc(c3O[C@@H]2O[C@H](CO)[C@@H](O)[C@H](O)[C@@H]2O[C@H]2C[C@](C)(N)[C@H](O)[C@H](C)O2)Oc2ccc(cc2Cl)[C@H]1O`: the Potency entry in assay [9], in [10], in [4], in assay [5], in assay [6] and in assay [7] was “inactive” throughout. The molecule was called inactive in assay [8]. Also, the parasite growth remaining, % of DMSO control (lower = more inhibition) in assay [11] was 104%. Also, the parasite growth, % of control (lower = inhibition) in assay [12] is 150%.
